Experimental data as given in PubChem BioAssay (NCI).
Values joined by “and” are separate entries in the source; they are usually repeats but may differ in a detail not shown here. Equal values may be shown once. About 83,000 compounds went through this panel and 20% of them were active in at least one assay; those are over-represented in the sample as a whole.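 Note: values are percent growth. 100 is the growth of untreated cells, values between 100 and 0 indicate rising inhibition; between -100 and 0 indicates cell death.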 A number with no mark means an inactive call. Active and inactive are the calls of the source. How the source made its calls: active means growth percent below 10; inactive means the rest.

Tested on: MDA-MB-468 breast
Test: NCI-60 one-dose screen, 48 h (100 = growth as untreated, 0 = no growth, -100 = all killed)
Settings: 10 µM unless noted

Row | SMILES | growth
1 | COc1cccc(NC(=O)Nc2ccc(Nc3ncnc4sc5c(c34)CCN(C(=O)CCl)C5)cc2)c1 | 117%
2 | Cc1cc(NCC(=O)Nc2ccc(-c3nc4ccccc4s3)cc2)no1 | -46.7% (active)
3 | CN(C)c1ccc(C2CC(c3ccccc3)=NN2/C=C2\SC(=O)NC2=O)cc1 (configuration not stated) | 100%
4 | N#CCCc1ccc(O)cc1 | 104%
5 | O=C(O)c1ccc(Cl)cc1Nc1ccc(F)cc1 | 27.9%
6 | CCOc1cccc(/C=N/NC(=O)c2cccc(Nc3ccnc(C(F)(F)F)c3)c2)c1O | 31.4%
7 | C#C[C@@]1(O)[C@@H](CO)O[C@@H](n2cc(Br)c3c(Cl)ccnc32)[C@@H]1O | 14%
8 | NC(=O)c1c(NC(=O)c2ccc(Cl)cc2)sc2c1CCC(=O)C2 | 88.5%
9 | COc1cc(Nc2nc(NCCN)nc3cc[nH]c(=O)c23)cc(OC)c1 | 3.37% (active)
10 | Cc1ccc(S(=O)(=O)N2CCc3ccc(O)c4c3C2Cc2ccc3c(c2-4)OCO3)cc1 (configuration not stated) | 1.75% (active)
11 | O=C1OC(=O)C2C1C1(Cl)C(Cl)=C(Cl)C2(Cl)C2C(=O)OC(=O)C21 (configuration not stated) | 94.3%
12 | O=[N+]([O-])CC(O)c1ccccc1 (configuration not stated) | 98.7%
13 | CCn1c(=O)c2c(=O)c3c4c(oc3oc2c2ccccc21)C(=O)c1ccccc1C4=O | -29.6% (active)
14 | N=C(N)c1ccc(-c2ccc(-c3ccccc3)o2)nc1 | 59.9%
15 | Nn1c(=O)n(-c2cccc(C(F)(F)F)c2)c(=O)c2cc(-c3ccc(F)cc3F)ccc21 | -5.36% (active)
16 | CCN(CC)CCCC(C)NCCCNc1cccc2cccnc12 (configuration not stated) | 90%
17 | CNCc1cccc2c1OCCCCCCC(C)(O)CC(C)(C)S(=O)(=O)c1ccc(cc1)-c1cnc(N)c(n1)C(=O)N2 (configuration not stated) | -54.1% (active)
18 | NC1=NC(SCc2ccccc2CCl)c2ncn(Cc3ccccc3CCl)c2N1 (configuration not stated) | -33.2% (active)
19 | CN1CCN(C(=O)OCc2ccc3c(Cl)cc(Cl)c(O)c3n2)CC1 | 67.1%

Row | SMILES | growth
20 | O=S(=O)(Nc1cc(Sc2cccc3cccnc23)c(O)c2ccccc12)c1ccccc1 | -42.6% (active)
21 | N#Cc1c(Oc2ccc([N+](=O)[O-])cc2)nc2sc3cc(Cl)ccc3n2c1=N | -39.8% (active)
22 | COc1ccc(C(=O)c2sc3nc4c(c(C(F)(F)F)c3c2N)CN(C(C)=O)CC4)cc1OC | 83.7%
23 | COc1c(B(O)O)cccc1-c1nc2ccc3n[nH]c(F)c3c2c2c1CCCC2 | 71.9%
24 | O=C(Nc1ccc(Nc2ccncc2)cc1)c1ccc(Nc2ccnc3ccc([N+](=O)[O-])cc23)cc1[N+](=O)[O-] | 21.7%
25 | OC(CC(c1ccccc1)c1cccc2ccccc12)(c1ccccc1)c1ccccc1 (configuration not stated) | 86.3% and 84.5%
26 | CC1(C)N=C(N)N=C(N)N1c1cccc(OCCOc2cccc([N+](=O)[O-])c2)c1 | 25.1%
27 | CN(C)CCOc1nc2c3cc([N+](=O)[O-])ccc3nn2c2ccccc12 | 60.2%
28 | CCCCC1CCc2cccc3c(SCC(=O)N(C)c4ccc(Cl)cc4)cc[n+]1c23 (configuration not stated) | 106%
29 | CC1C=CC(OC(=O)C(C)(O)CCC(O)(C(=O)OC2CC(O)C(C(C)C)CC2(C)O)C(C)C)(C(C)C)CC1 (configuration not stated) | -69.9% [4.63 µM] (active)
30 | COC(=O)/C(CCC=C(C)C)=C1\[C@@H](OC(C)=O)C[C@@]2(C)[C@H]1CC(=O)[C@H]1[C@@]3(C)CCC(N4CCCC4)[C@@H](C)[C@@H]3CC[C@@]12C (some centres not stated) | 99.7%
31 | O=C(Nc1ccc(Cl)cc1)N1NC(c2ccc(Cl)cc2)C=C1c1ccccc1 (configuration not stated) | 98.3%
32 | C/C=C/[C@@H]1C=C[C@@H]2C[C@H](C)CC[C@H]2[C@]1(C)/C(O)=C1/C(=O)[C@H](CO)N(C)C1=O | 65.5%
33 | COc1cc(C2C(C#N)=C(N)Oc3cc4c(cc32)OCO4)cc2c1OCO2 (configuration not stated) | -8.15% (active)
34 | COc1cccc(CC(C)=C(c2ccc(OCCN3CCCCC3)cc2)c2ccc(OCCN3CCCCC3)cc2)c1 | -82.8% (active)
35 | Cn1nc(Nc2ccccc2)c(C(=O)NN)c1N | 100%
36 | O=c1cc(-c2ccccc2)nc2sc(-c3c[nH]c4ccc(Br)cc34)nn12 | 87.2%
37 | CCc1c(C(=O)N[C@@H]2c3cc(Cl)ccc3CC[C@@H]2O)[nH]c(C)c1C(C)=O | 94.1%
